From PubChem BioAssay AID652268 (The Scripps Research Institute Molecular Screening Center, 2013) come the findings set out here.

The campaign covered roughly 1,600 compounds. About 160 (10%) were called active. These entries were drawn from the full list. Values without a mark were called inactive. No stated cut-off is given here; in the data, active means activation above about 1.3%; inactive means the rest.

The nature of the experiment: parental HEK293-CNG cell agonism artefacts – fluorescence, high throughput, counter-screen for GalR3 antagonist project (AID 652268). Particulars: HEK293-CNG parental cells, cAMP membrane potential fluorescence; at 3 µM; stronger effect = higher value; normalised: DMSO wells 0%, forskolin wells 100%. For orientation: Counterscreens check selectivity or assay interference.
As for `COc1cc(NC(=O)c2cc([N+](=O)[O-])ccc2Br)ccc1NC(=O)c1ccco1`, the activation is -0.55%. To `CCn1c(-c2cc(OC)ccc2OC)csc1=Nc1c(C)n(C)n(-c2ccccc2)c1=O` belongs 0.13%; to `CC(=O)OC(C)C[N+](C)(C)C` (configuration not stated), 0.43%; to `COc1ccc(CCNc2nc3ccc(C)cc3n3cnnc23)cc1OC`, 0.25%. With `CN(Cc1cccnc1)C(=O)c1cc(COc2ccc3ncccc3c2)on1`, the activation was -0.15%.

In the case of `CC(C)[C@@H](C(=O)OCC(=O)c1ccc2c(c1)NC(=O)CO2)N1C(=O)c2ccccc2C1=O`, the activation was 0.06%. Under `CC(C)(CNC(=O)c1ccc(Cl)c(S(=O)(=O)N2CCc3ccccc3C2)c1)N1CCOCC1` stands -0.38%. Take `Nc1nonc1-n1nnc(C(=O)N/N=C/c2cc(Br)ccc2O)c1CSC1=NCCS1`: the activation was 0.22%. To `COc1ccc(N(C(=O)CNC(=O)c2ccco2)C(C(=O)NCC2CCCO2)c2ccccc2)cc1Cl` (configuration not stated) belongs -0.24%; to `CCCn1nc(C(=O)NNC(=O)CSCC(=O)Nc2cc(C)on2)c2ccccc2c1=O`, 0.16%; to `CCN(CC(=O)NCc1ccc(Cl)cc1)C(=O)CSc1ccccc1`, -0.45%.

For the compound `C[C@@]12C(=O)N(c3cccc(Br)c3)C(=O)N1[C@H](c1ccc(Cl)cc1)[C@@H]1C(=O)N(C3CCCCC3)C(=O)[C@@H]12`, the activation is -2.49%. For `CSc1nc(N(C)NC(=O)c2cccc(C)c2)c2ccccc2n1`, the activation was 2.12% (active). In the case of `CSc1nccc(NC(=O)c2ccc(C(C)(C)C)cc2)n1`, the activation is 0.22%. Under `Cc1ccc(F)cc1NC(=O)Cc1nn(C)c(=O)c2ccccc12` stands 0.14%; under `COc1ccc(OC)c(NC(=O)CSc2nc(N)c(-c3ccccc3)c(=O)[nH]2)c1`, 0.95%; under `Cc1nc2ccccc2cc1OCc1ccc(F)cc1`, 1.08%. Under `CCOc1cc(C(=O)N2CCc3cc(OC)c(OC)cc3C2)ccc1OC(F)F` stands 1.51% (active); under `Cc1c(Cl)cccc1NC(=O)CSc1ccc(-c2cccnc2)nn1`, 0.04%; under `Cn1c(CN2CCOCC2)nc2cc(NC(=O)c3ccc(Cl)cc3)ccc21`, 0.05%. Under `CSc1nc(N)c(C#N)c(-c2ccccc2Cl)c1C#N` stands -0.24%; under `CCCCNC(=O)c1ccccc1NC(=O)C1=C(C)OCCS1`, -0.01%; under `O=C(/C=C/c1c(F)cccc1Cl)Nc1nn[nH]n1`, 0.23%. As to `COc1cc(C(=O)Nn2c(O)c(C3=c4ccccc4=NC3=O)sc2=S)ccc1O`, the activation was -0.64%. To `O=C(NC(Nc1nc2ccc([N+](=O)[O-])cc2s1)(C(F)(F)F)C(F)(F)F)c1ccccc1` belongs 9.23% (active); to `CC(=O)N1CCCc2cc(S(=O)(=O)N3CCCC(C(=O)N4CCN(c5cccc(Cl)c5)CC4)C3)ccc21` (configuration not stated), -1.04%; to `Cn1c(N)c(C(=O)COC(=O)c2cnc(Cl)c(Cl)c2)c(=O)n(C)c1=O`, 0.4%. To `COc1ccc(-c2csc(-c3cccs3)n2)cc1OC` belongs 0.07%; to `CCNC(=S)Nc1ccc(OC(F)(F)F)cc1`, -0.01%; to `NC(=O)c1ccc(NC(=O)COC(=O)C(Cc2ccccc2)NC(=O)c2ccccc2)cc1` (configuration not stated), -0.37%. Under `C#Cc1ccc(NC(=O)C2(C)CCN2C(=O)Cc2ccc(-c3ccccc3)cc2)cc1` (configuration not stated) stands -0.7%. For `COc1ccc(-c2[nH]nc3c2C(c2ccncc2)C(C#N)=C(N)O3)cc1` (configuration not stated), the activation is 0.22%. For `COc1ccc(C2CC(=O)Nc3sc(=N)c4c(N)c(C#N)c(N)nc4c32)cc1OC` (configuration not stated), the activation is -0.03%. Regarding `O=C(Nc1ccccc1Cl)/C(Cl)=C(\Cl)S(=O)c1ccccc1` (configuration not stated), the activation was 3.18% (active).

Regarding `Cc1ccc(S(=O)(=O)N2CCN(C(=O)COC(=O)c3c(C)cc(C)cc3C)CC2)c(C)c1`, the activation is 0.55%.

As to `CCOc1ccc(C(C)=O)cc1COC(=O)c1cnc(Cl)c(Cl)c1`, the activation is 4.48% (active). For the compound `COc1ccc(C2Nc3ccccc3C(=O)N2c2ccc(Cl)cc2)cc1Cn1cc([N+](=O)[O-])cn1` (configuration not stated), the activation is -0.27%. To `CC(=O)c1c(C)[nH]c(C(=O)COC(=O)c2cccc(S(=O)(=O)N(C)c3ccccc3)c2)c1C` belongs -0.83%. Under `COCCN1Cc2cccc(C(=O)Nc3ccccc3OC)c2C1=O` stands 0.15%; under `Cn1cnc([N+](=O)[O-])c1Nc1ccccc1O`, 0.12%. Under `CCOC(=O)c1cc2n(c1C)-c1ccccc1C2=O` stands 0.34%. On to `COC(=O)c1cccc([N+](=O)[O-])c1CS(=O)(=O)c1ccc(C)cc1`, for which the activation is -0.01%. Under `COCCNC(=O)/C(C#N)=C/c1cccc(OCc2ccccc2)c1` stands 0.53%; under `CC(CCc1ccccc1)NCC(O)c1cccc([N+](=O)[O-])c1` (configuration not stated), 0.27%; under `CCOC(=O)c1c(NC(=O)CSc2nccc(=O)[nH]2)sc(C)c1C`, -1.63%. Under `OC[C@@H]1CN(Cc2ccc(-c3ccccc3)cc2)C[C@H](n2cnc3c(NC4CCCC4)ncnc32)O1` stands -0.91%; under `O=C(Nc1ccc(CSc2ccccc2)cc1)c1ccc(CN2CCOCC2)cc1`, -1.27%; under `CCCOc1ccc(Cc2c(Cl)nc(SC)nc2NC)cc1`, 1.12%.

Regarding `COC(=O)c1ccc(/C=N/N2C(C)CCCC2C)cc1` (configuration not stated), the activation is 0.27%.

For `CNC(=O)NC(=O)CSc1nnc(-c2ccc(F)cc2)n1CC1CCCO1` (configuration not stated), the activation is 0.01%. In the case of `CC1(C)CC(N2CCN(C(c3ccccc3)c3ccccc3)CC2)=CC(=[N+]2CCCCC2)C1`, the activation is 10.7% (active). Take `COc1ccc(C(=O)COC(=O)COc2ccc(C)c(C)c2)cc1`: the activation is 0.4%. Under `CCc1ccc(-c2nc(SCC(=O)NC3CCCC3)n[nH]2)cc1` stands 0.04%; under `Nc1ncnc2c1ncn2C1OC(CO)CC1O` (configuration not stated), -0.01%. For the compound `O=C(CC1C(=O)NCCN1CC(c1ccccc1)c1ccccc1)NCCc1cn[nH]c1` (configuration not stated), the activation is 0.5%. Under `COc1cc2c(cc1OC)C(c1cccc([N+](=O)[O-])c1)=NCC2` stands 0.46%; under `Cn1nccc1C(=O)NC1CCCc2c1cnn2-c1ccc(F)cc1F` (configuration not stated), -0.59%. Turning to `Nc1nc(NCC(=O)O)nc(N2CCCCCC2)c1[N+](=O)[O-]`, the activation was 0.22%. With `O=C(CC(O)(C(F)(F)F)C(F)(F)F)Nc1ccc(Cl)c(Cl)c1`, the activation was 1.84% (active).

With `c1ccc(Cc2ccc(OCCn3ccnc3)cc2)cc1`, the activation was -0.02%.

Turning to `Cc1c(C=O)c2ccccc2n1CC(=O)O`, the activation was 0.2%. `COc1ccc(NS(=O)(=O)c2ccc(NC(=O)c3ccc(N(C)S(C)(=O)=O)cc3)cc2)cc1`: the activation is -0.8%. Under `c1coc(CNc2ncnc3ccccc23)c1` stands 0%; under `C=CCC1(CC=C)CCCN1C(=O)c1cc(COc2ccc(-n3cncn3)cc2)on1`, -0.46%.

Take `CCOc1ccc(Br)cc1CSC(=N)N`: the activation is 3.59% (active). Under `CCN1/C(=C\c2ccc3ccccc3[n+]2CC)Sc2cc(C)ccc21` stands 8.28% (active). To `COc1cc(Cl)c(C)cc1NC(=O)[C@@H]1CCCN1C(=O)c1cccs1` belongs -0.08%.
